Screening data deposited in PubChem by National Center for Advancing Translational Sciences (NCATS).
Shown are actives, neighbours in structure and some others; about 3.2% of the full set was active somewhere.
GBA mod – modulators of human glucocerebrosidase; purified enzyme, resorufin glucoside fluorescence (screen aimed at inhibitors), 20 min; Potency, µM; hit rate 1.1% among 48,000; AID 360; in the data active = potency below about 15 µM; inconclusive = mostly about 16 µM to 33 µM;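 note: the screen sought inhibitors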
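Compounds titrated against 0.2 nM normal enzyme, 30 uM resorufin beta-D-glucopyranoside substrate, citrate/phosphate buffer with taurocholate and tween-20, pH 5.9. Reaction ran 20 min at room temperature; fluorescence (Ex 548/Em 600) gave AC50.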
PK Bst – alters activity of Bacillus stearothermophilus pyruvate kinase | purified pyruvate kinase, luminescence ATP production; ribose 5-phosphate activator present at AC10 | Potency, µM | hit rate 1.2% among 51,000; in the data active = potency below about 11 µM; inconclusive = mostly about 12 µM to 25 µM;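 the screen sought inhibitors and activators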;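 note: scaled between full activation by ribose 5 phosphate and full inhibition by luteolin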
FLuc inh – firefly luciferase inhibition | P08659 | purified firefly luciferase, luminescence, 8 min | Potency, µM (series often up to 57.1 µM), for inactives: top-dose activity change, negative = inhibition, usual class: inhibitors | hit rate 2.2% among 72,000; active = well fitted inhibition curve with a large enough effect; inconclusive = small, poorly fitted or top-dose-only effect; note: % is set by controls: 0 for no effect and ±100 for the full control effect; nearly all actives have a fitted effect of over 40% in size
Target sequence (P08659 whole entry, looked up): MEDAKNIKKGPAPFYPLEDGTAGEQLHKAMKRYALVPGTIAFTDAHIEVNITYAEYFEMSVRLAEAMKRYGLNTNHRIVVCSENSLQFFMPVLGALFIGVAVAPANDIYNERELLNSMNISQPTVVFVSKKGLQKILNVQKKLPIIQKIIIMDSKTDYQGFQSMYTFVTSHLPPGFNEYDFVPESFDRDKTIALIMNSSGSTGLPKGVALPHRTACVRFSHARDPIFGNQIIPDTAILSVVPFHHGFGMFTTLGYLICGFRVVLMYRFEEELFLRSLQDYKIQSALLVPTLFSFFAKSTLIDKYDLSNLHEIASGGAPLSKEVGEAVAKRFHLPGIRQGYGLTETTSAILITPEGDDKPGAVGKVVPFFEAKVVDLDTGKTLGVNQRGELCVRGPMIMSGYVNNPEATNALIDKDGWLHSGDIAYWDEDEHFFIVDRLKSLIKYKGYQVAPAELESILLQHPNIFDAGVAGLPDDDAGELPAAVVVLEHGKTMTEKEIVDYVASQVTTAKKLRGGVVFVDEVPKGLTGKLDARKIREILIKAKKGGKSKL
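qHTS concentration-response profiling: light output of P. pyralis luciferase with luciferin and 10 uM ATP, imidazole buffer pH 7.2. Read by luminescence after 8-min room-temperature incubation.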
The depositor's hits bear a star; [ ] = remark or other dose. Potency is the fitted concentration of half-maximal effect.

`CCOc1ccccc1/C=C(\C#N)C(N)=O` gave FLuc inh 1%[11.4 µM].
Screening CCOC(=O)c1c(NC(=O)c2ccc(Cl)s2)sc(C)c1C returned FLuc inh 0%.
Screening Cc1cc(-c2cccs2)n[nH]1 returned FLuc inh 0%.
Screening Cc1ncsc1C(=O)Nc1nc2c(s1)CC(C)CC2 (stereo not given) returned GBA mod >77, PK Bst 10* and FLuc inh 10µM*.
For N#Cc1nc(-c2cccs2)oc1N1CCN(c2ccccc2)CC1 the results were GBA mod 8.3* and FLuc inh 0%.
CS(=O)(=O)c1cccc(C(=O)NCc2ccccc2)c1 was read as GBA mod >77, PK Bst >57 and FLuc inh 1%.
`O=C(Nc1ccccn1)c1cccnc1` gave GBA mod >77, PK Bst >57 and FLuc inh -2%.
Screening COc1ccccc1CNc1nc(-c2ccccc2CN(C)C)nc2ccccc12 returned FLuc inh 1%[2.29 µM].
CN1CCN(c2ncc3nc(-c4ccc(F)cc4)c(=O)n(Cc4cccs4)c3n2)CC1 was read as FLuc inh 3%[11.4 µM].
C=CCn1cnc2c(c1=O)c1nc3ccccc3nc1n2-c1ccccc1 was read as GBA mod >77, PK Bst >57 and FLuc inh -4%.
Cc1noc(C)c1-c1cc(NC2CC2)ncn1 was read as FLuc inh 3%[2.29 µM].
Cn1cccc1C(=O)N1CCC[C@@]2(CCN(c3cccc(-c4ccccc4)c3)C2)C1 was read as FLuc inh -3%[11.4 µM].
Screening CC1CN(c2nn3c(=O)c4ccccc4nc3c3ccccc23)CC(C)O1 (stereo not given) returned GBA mod >77, PK Bst inconclusive and FLuc inh 1%.
`CC1CCc2nc(NC(=O)CN3CCOCC3)sc2C1` (stereo not given) gave GBA mod >77, PK Bst >57 and FLuc inh -9%.
`O=C(CN1CCN(c2ccccn2)CC1)Nc1ccc2ccccc2c1` gave GBA mod >77, PK Bst >57 and FLuc inh 40µM*.
`O=C(O)CCCCn1ccc(=O)[nH]c1=O` gave FLuc inh 1%[11.4 µM].
For Cc1ccc2nc(NC(=O)CN3CCOCC3)sc2c1 the results were GBA mod >77, PK Bst >57 and FLuc inh -3%.
For O=C(Nc1sc2c(c1C(=O)O)CCCCC2)c1ccco1 the results were FLuc inh 20µM*.
COC(=O)CCC(=O)c1oc2ccc(Br)cc2c1N was read as GBA mod >77 and FLuc inh 13µM*.
`CCN(c1cccc(C)c1)S(=O)(=O)c1ccc2[nH]c(=O)c(=O)[nH]c2c1` gave GBA mod 7.4*, PK Bst >57 and FLuc inh 0%.
Screening Cc1ccc(NC(=O)Cn2cccc2)cc1C returned PK Bst >57 and FLuc inh -14%.
O=C1C=C[C@@H](O)[C@H]2[C@@H]3C(=O)N(Cc4ccccc4)C(=O)[C@@H]3CC[C@H]12 was read as FLuc inh 0%[11.4 µM].
O=C(c1ccco1)N1CCN(C(=O)c2cc(-c3ccccn3)nc3ccc(Cl)cc23)CC1 was read as GBA mod >77, PK Bst inactive and FLuc inh -11%.
For CC12CC[C@@H]3c4ccc(OS(=O)(=O)O)cc4CC[C@H]3C1CCC2=O (stereo not given in full) the results were FLuc inh 0%[25.5 µM].
CN1C(=O)CSc2ccc(NC(=O)N3CCN(c4ccccn4)CC3)cc21 was read as GBA mod inconclusive, PK Bst >57 and FLuc inh -4%.
`O=C(COc1ccc(S(=O)(=O)NC2CCCCC2)cc1Cl)NCc1cccnc1` gave GBA mod inconclusive, PK Bst >57 and FLuc inh -13%.
For N#CCCn1c(=O)c(-c2cccs2)nc2cnc(Oc3ccccc3)nc21 the results were FLuc inh 1%[11.4 µM].
Screening COCC(=O)N1CCC2(CCN(Cc3ccncc3)CC2)CC1 returned FLuc inh 2%[11.4 µM].
CC1=C(C(=O)OCC2CCCO2)C(c2ccccc2)NC(=O)N1 (stereo not given) was read as FLuc inh 3%.
Screening COc1cc(C(=O)Nc2cccc(-c3nc4cc(C)ccc4o3)c2C)cc(OC)c1OC returned FLuc inh -28%.
For CN(c1ccccc1C(=O)Nc1ccc2c(c1)OCO2)S(C)(=O)=O the results were GBA mod >77, PK Bst >57 and FLuc inh -1%.
`O=C(Nc1ccc(CN2CCCCC2)cc1)c1ccc2c(c1)OCO2` gave PK Bst >57 and FLuc inh -20%.
Screening CCC(=O)Oc1ccc(-c2nc(-c3cccnc3)no2)cc1 returned GBA mod 7.8*, PK Bst inconclusive and FLuc inh 13µM*.
`COc1ccc(NC(=O)Nc2cccs2)cc1OC` gave GBA mod >77, PK Bst inactive and FLuc inh 25µM*.
`Cc1ccc2c(c1)C(N1CCCC1=O)CC(c1ccco1)N2` (stereo not given) gave GBA mod >77, PK Bst inconclusive and FLuc inh 10µM*.
Cc1ccccc1Nc1nc(CSc2nnc(-c3ccoc3C)n2C)cs1 was read as FLuc inh 25µM*.
Screening O=C(Nc1ccc2c(c1)OCO2)c1ccc(Br)s1 returned GBA mod inconclusive, PK Bst inconclusive and FLuc inh 13µM*.
`COc1cccc(N2CC(O)=C(c3nc4ccccc4c(=O)[nH]3)C2=N)c1` gave GBA mod >77, PK Bst 2.9* and FLuc inh -6%.
For COc1ccc(Oc2ncc3ncc(=O)n(Cc4cccs4)c3n2)cc1 the results were FLuc inh 0%[11.4 µM].
Screening O=C(Nc1cccc(-c2nc3ccccc3[nH]2)c1)c1cccc(NC(=O)c2ccco2)c1 returned GBA mod inactive, PK Bst >57 and FLuc inh -22%.
For CCc1ccc(NC(=O)Nc2cccs2)cc1 the results were GBA mod >77, PK Bst 4.8* and FLuc inh 4µM*.
`Cc1nc2ccccc2c2nc3ccccc3n12` gave FLuc inh -1%.
For O=S(=O)(c1ccccc1)N1CCC2(CCN(C(c3ccccc3)c3ccccc3)CC2)CC1 the results were FLuc inh 1%[11.4 µM].
For CC(C)c1cc(C(=O)Nc2ccc3c(c2)OCO3)no1 the results were FLuc inh 7.9µM*.
`O=C1C=CC2=C3c4cc(O)c(O)cc4C[C@@]3(O)COC2=C1O` gave FLuc inh -11%[11.4 µM].
COc1ccccc1CNc1ccnc(-c2ccccc2OC)n1 was read as FLuc inh 0%[2.29 µM].
C(=N\n1cnnc1)/c1cccc2ccccc12 was read as GBA mod 14*, PK Bst >57 and FLuc inh 0%.
Screening COc1cc(NC(=O)c2cc3c(C)nc4ccccc4c3o2)cc(OC)c1OC returned FLuc inh -4%.
Screening CCc1ccc(OCc2nc(-c3ccccn3)no2)c(Br)c1 returned GBA mod >77, PK Bst inconclusive and FLuc inh 13µM*.
Screening C[C@@H](COc1ccc(/C=C\c2ccccc2)cc1)[N+](C)(C)C returned FLuc inh -4%.
